High-throughput results as filed in PubChem BioAssay.
Rows were chosen to be rich in hits. Some 9.7% of all compounds tested hit in one or more screens of this group.
WNV NS2B-NS3 inh: WNV NS2B-NS3 proteinase inhibition. P06935. WNV NS2B-NS3 protease, fluorogenic substrate Ex360/Em465; active compounds read low. z-score (concentration not given with the values). actives 0.18% (n = 65,000); in the data active = z-score below about -3
BAP1 inh: inhibitors of human BAP1 deubiquitinase. recombinant BAP1, Ub-AMC hydrolysis fluorescence kinetic; active compounds read low. calls only at 20 µM. actives 0.48% (n = 72,000). AID 436;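 active = activity remaining at or below 50% of control, provided the compound also passes the data quality filters; inactive = the rest, including low values that fail the filters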;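 also: 100% = DMSO wells rate and 0% = substrate alone blank rate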
M1 antagonist: M1 muscarinic receptor (rat) antagonism; CHO-M1 cells, Fluo-4 calcium, ACh EC80 antagonist mode; active compounds read low; B-score at 10 µM; actives 3.4% (n = 64,000); AID 628;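 active = calcium fluorescence response, raw or row-and-column corrected B-score, differing from the plate sample mean either way at a set confidence level, mostly lower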
Target sequence (P08482 whole entry, looked up): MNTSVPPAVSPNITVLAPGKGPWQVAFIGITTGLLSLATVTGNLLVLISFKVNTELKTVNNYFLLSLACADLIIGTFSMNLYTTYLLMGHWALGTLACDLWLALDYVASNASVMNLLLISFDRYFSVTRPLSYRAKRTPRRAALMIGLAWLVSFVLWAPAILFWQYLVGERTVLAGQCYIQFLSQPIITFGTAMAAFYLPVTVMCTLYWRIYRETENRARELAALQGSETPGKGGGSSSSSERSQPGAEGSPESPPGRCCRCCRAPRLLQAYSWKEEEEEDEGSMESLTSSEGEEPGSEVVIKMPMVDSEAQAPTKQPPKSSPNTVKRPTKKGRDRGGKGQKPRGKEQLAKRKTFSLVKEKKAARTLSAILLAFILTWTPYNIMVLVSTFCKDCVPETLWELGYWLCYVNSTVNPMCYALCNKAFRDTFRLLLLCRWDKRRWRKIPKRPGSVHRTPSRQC
M1 agonist: activates the M1 muscarinic receptor; CHO-M1 cells, Fluo-4 calcium fluorescence, agonist mode; active compounds read high; B-score at 10 µM; actives 3% (n = 64,000); AID 626;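 active = fluorescence rise, raw or as B-score row- and column-corrected plate score, outside the 99.7% band of its plate's samples, either direction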
Fluor 339 460: intrinsic fluorescence of library compounds, ex339/em460 – biochemical, MLSMR library, data from DPM-DC assay, artefact control, profiling panel | compound autofluorescence, ex339/em460 nm, NADH buffer; active compounds read high; 1 = no-compound wells, NADH background | fluorescence fold increase at 10 µM | actives 5.5% (n = 65,000);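 active = at 10 µM, mean starting fluorescence two-fold or more over control wells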;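 also: signal is the first read of a kinetic run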
Abs 340nm: compounds absorbing at 340 nm; compound absorbance at 340 nm, fold over control; fold change at 10 µM; 65,000 tested, under 10 active; AID 708;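 active = at 10 µM dose, initial 340 nm absorbance at least 2 fold that of control wells; inactive = change under 2 fold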;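 also: initial absorbance extrapolated from kinetic A340 decline of NADH oxidation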
M1 antag confirm: M1 muscarinic receptor (rat) antagonism, confirmed | shares compounds with M1 antagonist | CHO-M1 cells, Fluo-4 calcium, ACh EC80 antagonism; active compounds read low | calcium response (max-min fluorescence) at 10 µM | actives 43% (n = 1,700) | AID 677;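 active = calcium response below the same-plate mean of wells given acetylcholine alone at its 80%-effect dose, minus 3 SD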;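 also: raw fluorescence intensity difference in arbitrary instrument units and not normalized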
mGluR4 antag: selectivity test for M1 antagonists: human mGluR4 receptor | shares compounds with M1 antagonist | CHO-mGluR4 calcium flux, Fluo-4 fluorescence, glutamate EC80; active compounds read low | fluorescence response (max-min) at 10 µM | actives 0.9% (n = 1,700);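 active = fluorescence response below the plate's average for near-maximal glutamate wells, less 3 SD of those wells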;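 also: raw unnormalized fluorescence span taken in the window right after glutamate addition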
* hit, by the source's call; i = inactive; · = no result shown.

SMILES	WNV NS2B-NS3 inh	BAP1 inh	M1 antagonist	M1 agonist	Fluor 339 460	Abs 340nm	M1 antag confirm	mGluR4 antag
Cc1onc(-c2ccccc2Cl)c1C(=O)Nc1nnc(C(C)C)s1	1.03	i	-2.19*	-0.16	1.05	1.03	377*	190
Cc1nc2nc(-c3cccnc3)nn2c(C)c1Cl	0.53	i	-1.37	2.03	1.01	1	·	·
CCC(O)(CCN1CCCCC1)c1ccccc1 (stereo not given)	1.17	i	-10.7*	0.354	1.02	1.03	111*	213
COc1ccc(C2=NO[C@@H]3C(=O)N(c4ccc(C)cc4C)C(=O)[C@H]23)cc1OC	0.38	i	0.0519	-0.0878	1.11	1.01	·	·
Cc1ccc(NC(=O)CS(=O)CC(=O)NC2CCN(Cc3ccccc3)CC2)c(C)c1 (stereo not given)	1.8	i	-7.75*	0.206	1.09	1	645	241
C=C(C)Cn1c(SCC)nc2ccccc2c1=O	0.25	i	-4.05*	0.404	1.09	1.01	566	200
COc1ccccc1N1CCN(C(=O)Cc2cccs2)CC1	0.7	i	-1.85*	-0.426	1.16	1.06	544	200
COCCN(C(=O)Cn1nnc2ccccc21)C(C(=O)NC1CCCC1)c1cccc(OC)c1OC (stereo not given)	-0.12	i	-3.94*	-0.324	1.05	1.01	600	217
O=C1CN(C(=O)COC(=O)C2=COCCO2)c2ccccc2N1	-0.58	i	0.205	0.00697	1.13	1.02	·	·
CC(=O)OCc1c(COC(C)=O)[n+](=O)c2ccccc2n1[O-]	-0.27	i	-2.62*	-0.0693	1	1.05	634	267
CCn1nnnc1NCc1ccc(N2CCCC2)cc1	0.45	i	-17*	-1.24	1.1	1.01	503*	215
CCOc1ccc2c(c1)sc(=NC(=O)c1ccc(S(=O)(=O)N3CC(C)CC(C)C3)cc1)n2C (stereo not given)	·	i	·	·	·	·	·	·
c1ccc2c(c1)cc(-c1nc3ccccc3[nH]1)c1nc3ccccc3n12	·	i	·	·	·	·	·	·
COc1cccc(NC(=O)c2oc3ccccc3c2NC(=O)C(C)(C)C)c1	-0.66	·	-3.82*	-0.334	1.76	1.07	700	243
Cc1ccc(C)c(N2CCN(C(=O)CCNC(=O)Cn3ccc4ccccc4c3=O)CC2)c1	0.15	i	-0.74	0.0611	1.22	1.02	·	·
CCn1c(SCc2ccccc2Cl)nc2c1c(=O)[nH]c(=O)n2C	·	i	·	·	·	·	·	·
O=[N+]([O-])c1ccccc1Oc1cccc(Oc2ccccc2[N+](=O)[O-])c1	·	i	·	·	·	·	·	·
COC(=O)c1c(NC(=O)c2ccc([N+](=O)[O-])cc2Cl)sc2c1C(C(=O)OC)CC2 (stereo not given)	·	i	·	·	·	·	·	·
NCCCCCc1nnc(SCc2cccc(Cl)c2)o1	1.45	i	-5.2*	-0.349	1.15	1.04	415*	282
CCCCOc1ccc(C(=O)CCN2CCCCC2)cc1	-0.25	i	-4.08	-0.404	1.04	1	·	·
Brc1ccc(CN2C3=NCCN3c3ccccc32)cc1	·	i	·	·	·	·	·	·
CCOc1cc(C2C(C(=O)OC)=C(C)NC3=C2C(=O)CC(c2ccc(OC)cc2)C3)cc(Cl)c1O (stereo not given)	·	i	·	·	·	·	·	·
CC1=C(C(=O)OCCOc2ccccc2)C(c2ccccc2[N+](=O)[O-])C2=C(CCCC2=O)N1 (stereo not given)	·	i	·	·	·	·	·	·
COCCn1c(=O)[nH]c2cc(C(=O)NCC3CCCO3)ccc2c1=O (stereo not given)	-0.96	·	-0.179	-0.119	1.47	0.99	·	·
Cc1ccc(NC(=O)c2cccc(C(=O)OC(C)C)n2)cc1	·	i	·	·	·	·	·	·
SMILES	WNV NS2B-NS3 inh	BAP1 inh	M1 antagonist	M1 agonist	Fluor 339 460	Abs 340nm	M1 antag confirm	mGluR4 antag
Cc1ccc2c(c1)-c1c(cnn1CC(=O)O)CO2	-1.14	i	-0.541	0.311	1.02	0.97	·	·
CCc1nc(N)c(C#N)c(-c2ccco2)c1C	·	·	1.03	0.0273	·	·	·	·
COC(=O)c1ccc(CSc2nnnn2C)o1	0.07	i	-3.14*	-0.453	1.06	1.1	399*	257
O=C(Nc1cccc(Cl)c1)N(CCN1CCOCC1)Cc1cccc(Cl)c1	1.13	i	-2.41*	1.02	1.08	0.99	255*	227
Cc1ccc(NC(=O)CN(C)S(=O)(=O)c2cccc3nsnc23)cc1Cl	0.92	i	0.00791	-0.0232	1.07	1.01	·	·
Cn1c(SCC(=O)Nc2nccs2)nnc1-c1ccncc1	-1.75	i	-6.07*	-0.6	1.07	1.02	662	155
Cc1ccc(S(=O)(=O)Nc2nc3ccccc3nc2NCc2ccco2)cc1	0.49	i	0.184	-0.308	1.65	1.06	·	·
COCCNC(=O)C(c1ccc(C)o1)N(Cc1ccc(OC)cc1)C(=O)Cn1nnc2ccccc21 (stereo not given)	-0.61	i	0.355	0.636	1.06	1	·	·
COC(=O)C1=CNC=C(C(=O)OC)C1c1ccc(C(=O)OC)cc1	0.43	·	-3.21*	-0.019	2.07*	1.08	398*	220
O=S(=O)(/N=S1/CC=CCN1S(=O)(=O)c1ccccc1)c1ccccc1 (stereo not given)	0.00108	i	-2.06*	-1.37	1	1.04	666	243
COc1ccc(C2(CN(C(C)=O)C(C)=O)CCCC2)cc1OC	-0.11	i	-14.4*	-0.951	1.03	0.99	546	197
O=C(Nc1ccc(Br)c(C(F)(F)F)c1)c1ccc(F)cc1	·	i	·	·	·	·	·	·
CCSc1nnc(NC(=O)c2cnccn2)s1	-1.17	i	0.164	-0.253	1.04	1.09	·	·
CC(=O)N(CN1C(=O)c2ccccc2C1=O)c1ccccc1	-0.57	i	-0.892	1.05	1.12	1	·	·
Cc1cccn2c(=O)c3cc(C(=O)NCc4ccccc4)c(=N)n(CCCN4CCOCC4)c3nc12	0.25	·	-3.28*	1.06	5.18*	1.02	337*	195
CCOC(=O)N1CCN(C(=O)c2ccc3c(=O)n4c(nc3c2)CCCCC4)CC1	1.31	i	-5.29*	-0.0877	1.14	0.99	300*	215
CCN(C1CCCCC1)S(=O)(=O)c1ccc(S(=O)(=O)N2CCN(CCC#N)CC2)cc1	0.18	i	-1.52*	0.046	1.03	0.97	327*	206
Cc1ccc(NC(=O)CN(C)S(=O)(=O)c2cccc3nsnc23)cc1C	-1.5	i	-3.09*	-0.294	1.14	1.03	652	240
COc1ccc(C(CNC(=O)c2ccc(S(=O)(=O)N3CCOCC3)cc2)N2CCCCC2)cc1 (stereo not given)	0.78	i	-3.24*	-0.688	1.1	1.01	576	186
